Assay results reported in PubChem BioAssay AID1159580 (chemical genetic matrix, 2015).
Several values for one entry are separate records, joined by “and”; a condition that tells them apart may be missing. Identical values can stand only once. About 2,000 (36%) of roughly 5,500 compounds were called active. Inconclusive results (about 18%) are left out. Rule as the data show it: active = normalized growth mostly below about 0.91 (no sharp cut-off); inconclusive = no clear call, values can overlap the other calls; inactive = mostly above about 0.92. The list shows a part of the results.

Test: chemical genetic growth profiling, strain panel (AID 1159580);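 also: tested at 20 µM; growth read once vehicle control cultures reached saturation at 30 °C; 1 = growth at the plate median or of vehicle wells; lower values mean less growth of the strain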
Settings: S. cerevisiae deletion strains, growth OD

Measured: normalized growth

CCCCC(=O)O[C@H]1CCC2C3CCc4cc(O)ccc4C3CC[C@@]21C (some centres not stated)
inactive: locus YAL021C, strain ccr4, hits give low values 1.02 | locus YAL026C, strain drs2, hits give low values 1.02 | locus YAL030W, strain snc1, hits give low values 1.03 | locus YBL061C, strain skt5, hits give low values 1.01 | locus YBR009C, strain hhf1, hits give low values 0.988 | locus YBR021W, strain FUR4, hits give low values 0.99 | locus YBR023C, strain chs3, hits give low values 1.01 | locus YBR171W, strain sec66, hits give low values 1.03 | locus YBR229C, strain ROT2, hits give low values 0.943 | locus YBR231C, strain swc5, hits give low values 1.04 | locus YBR279W, strain paf1, hits give low values 1.01 | locus YCL011C, strain gbp2, hits give low values 1.01 | locus YCL016C, strain dcc1, hits give low values 0.979 | locus YCL029C, strain bik1, hits give low values 0.98 | locus YCL061C, strain MRC1, hits give low values 1.02 | locus YCL069W, strain vba3, hits give low values 1.01 | locus YCR088W, strain abp1, hits give low values 1.01 | locus YDL005C, strain med2, hits give low values 1.01 | locus YDL035C, strain GPR1, hits give low values 0.948 | locus YDL040C, strain nat1, hits give low values 1.02 | locus YDL074C, strain BRE1, hits give low values 0.926 | locus YDL101C, strain DUN1, hits give low values 0.98 | locus YDL134C, strain PPH21, hits give low values 0.954 | locus YDL185W, strain tfp1, hits give low values 0.988 | locus YDL192W, strain arf1, hits give low values 1 | locus YDR001C, strain nth1, hits give low values 1.01 | locus YDR069C, strain doa4, hits give low values 1.01 | locus YDR101C, strain arx1, hits give low values 0.953 | locus YDR137W, strain rgp1, hits give low values 0.973 | locus YDR150W, strain NUM1, hits give low values 0.988 | locus YDR159W, strain sac3, hits give low values 0.953 | locus YDR162C, strain NBP2, hits give low values 0.919 | locus YDR195W, strain ref2 1.03 | locus YDR297W, strain sur2, hits give low values 1.03 | locus YDR318W, strain mcm21, hits give low values 0.996 | locus YDR334W, strain swr1, hits give low values 1.02 | locus YDR335W, strain msn5, hits give low values 1.02 | locus YDR388W, hits give low values 0.992 | locus YDR392W, strain spt3, hits give low values 0.804 | locus YDR502C, strain sam2, hits give low values 0.995 | locus YEL003W, strain gim4, hits give low values 1.02 | locus YEL037C, strain rad23, hits give low values 1.02 | locus YEL061C, strain CIN8 (second series), hits give low values 1.02 | locus YEL061C, strain CIN8, hits give low values 0.985 | locus YER015W, strain faa2, hits give low values 1 | locus YER016W, strain bim1, hits give low values 1 | locus YER110C, hits give low values 1.01 | locus YER111C, strain swi4, hits give low values 1.01 | locus YER155C, strain BEM2 (second series), hits give low values 1.03 | locus YER155C, strain BEM2, hits give low values 0.979 | locus YER167W, strain BCK2, hits give low values 0.979 | locus YFR010W, strain ubp6, hits give low values 1.04 | locus YGL078C, strain dbp3, hits give low values 1.01 | locus YGL086W, strain mad1, hits give low values 0.968 | locus YGL167C, strain pmr1, hits give low values 1.04 | locus YGL173C, strain kem1, hits give low values 1.01 | locus YGL227W, strain vid30, hits give low values 1.01 | locus YGL240W, strain doc1, hits give low values 1.04 | locus YGL248W, strain PDE1, hits give low values 0.976 | locus YGL253W, strain hxk2, hits give low values 0.997 | locus YGR078C, strain PAC10, hits give low values 0.973 | locus YGR135W, strain pre9, hits give low values 1.07 | locus YGR252W, strain gcn5, hits give low values 1.1 | locus YHR013C, strain ard1, hits give low values 1.03 | locus YHR027C, strain rpn1, hits give low values 1.02 | locus YHR030C, strain SLT2, hits give low values 0.98 and 0.996 | locus YHR079C, strain IRE1 (second series), hits give low values 0.997 | locus YHR079C, strain IRE1, hits give low values 0.989 | locus YHR094C, strain hxt1, hits give low values 0.991 | locus YHR129C, strain ARP1, hits give low values 0.989 | locus YHR142W, strain chs7, hits give low values 1.01 | locus YHR200W, strain rpn10, hits give low values 0.998 | locus YIL066C, strain RNR3, hits give low values 0.961 | locus YIL073C, strain SPO22, hits give low values 1 | locus YIL125W, strain kgd1, hits give low values 0.998 | locus YIR030C, strain dcg1, hits give low values 1.01 | locus YJL092W, strain hpr5, hits give low values 1.01 | locus YJL095W, strain BCK1 (second series), hits give low values 1.02 | locus YJL095W, strain BCK1, hits give low values 0.926 and 0.996 | locus YJL115W, strain asf1, hits give low values 1.02 | locus YJL129C, strain trk1, hits give low values 0.996 | locus YJL134W, strain LCB3, hits give low values 0.982 | locus YJL154C, strain vps35, hits give low values 1.01 | locus YJL164C, strain tpk1, hits give low values 0.987 | locus YJL166W, strain qcr8, hits give low values 1.02 | locus YJL168C, strain set2, hits give low values 1 | locus YJL187C, strain SWE1 (second series), hits give low values 0.982 | locus YJL187C, strain SWE1, hits give low values 1.02 | locus YJR043C, strain POL32, hits give low values 0.955 | locus YJR066W, strain TOR1, hits give low values 0.916 | locus YKL009W, strain mrt4, hits give low values 0.95 | locus YKL068W, hits give low values 0.989 | locus YKL085W, strain MDH1 (second series), hits give low values 1.01 | locus YKL085W, strain MDH1, hits give low values 1.01 | locus YKL160W, strain elf1, hits give low values 1.01 | locus YKL190W, strain CNB1, hits give low values 0.992 | locus YKR001C, strain vps1, hits give low values 0.959 | locus YKR026C, strain gcn3, hits give low values 1.01 | locus YKR091W, strain srl3, hits give low values 1.01 | locus YLL001W, strain dnm1, hits give low values 1.02 | locus YLL026W, hits give low values 1.02 | locus YLL041C, strain sdh2, hits give low values 1.02 | locus YLR027C, strain aat2, hits give low values 1.03 | locus YLR039C, strain RIC1, hits give low values 0.848 | locus YLR058C, strain SHM2, hits give low values 0.96 | locus YLR102C, strain apc9, hits give low values 1.01 | locus YLR113W, strain HOG1, hits give low values 1.03 | locus YLR221C, strain rsa3, hits give low values 0.995 | locus YLR258W, strain gsy2, hits give low values 1 | locus YLR262C, strain YPT6 (second series), hits give low values 0.974 | locus YLR262C, strain YPT6, hits give low values 0.749 | locus YLR268W, strain sec22, hits give low values 0.982 | locus YLR320W, strain mms22, hits give low values 0.981 | locus YLR330W, strain CHS5, hits give low values 0.984 | locus YLR342W, strain FKS1 (second series), hits give low values 0.98 | locus YLR342W, strain FKS1, hits give low values 0.998 | locus YLR357W, strain rsc2, hits give low values 0.999 | locus YLR370C, strain arc18, hits give low values 1.03 | locus YLR371W, strain rom2, hits give low values 0.985 | locus YLR384C, strain iki3, hits give low values 1.02 | locus YLR418C, strain cdc73, hits give low values 1.02 | locus YML016C, strain PPZ1, hits give low values 0.979 | locus YML032C, strain rad52, hits give low values 0.987 | locus YML120C, strain ndi1, hits give low values 1.02 | locus YML124C, strain tub3, hits give low values 1 | locus YMR058W, strain fet3, hits give low values 1.02 | locus YMR078C, strain ctf18, hits give low values 1 | locus YMR125W, strain sto1, hits give low values 0.999 | locus YMR129W, hits give low values 1.01 | locus YMR205C, strain PFK2, hits give low values 0.985 | locus YMR223W, strain ubp8, hits give low values 1.04 | locus YMR231W, strain pep5, hits give low values 1.05 | locus YMR307W, strain GAS1, hits give low values 0.881 | locus YNL067W, strain RPL9B, hits give low values 0.982 | locus YNL071W, strain lat1, hits give low values 0.965 | locus YNL128W, strain TEP1, hits give low values 0.982 | locus YNL183C, strain NPR1, hits give low values 0.983 | locus YNL209W, strain ssb2, hits give low values 1.02 | locus YNL233W, strain BNI4, hits give low values 0.986 | locus YNL248C, strain rpa49, hits give low values 1.01 | locus YNL250W, strain rad50, hits give low values 0.984 | locus YNL271C, strain bni1, hits give low values 1 | locus YNL298W, strain CLA4, hits give low values 1 | locus YNL307C, strain MCK1, hits give low values 1 | locus YNL322C, strain KRE1 (second series), hits give low values 1.01 | locus YNL322C, strain KRE1, hits give low values 0.998 | locus YNR049C, strain mso1, hits give low values 1 | locus YNR052C, strain pop2, hits give low values 1.01 | locus YOL012C, strain htz1 1.24 | locus YOL147C, strain pex11, hits give low values 1.01 | locus YOR001W, strain rrp6, hits give low values 1.03 | locus YOR061W, strain CKA2, hits give low values 0.962 | locus YOR069W, strain VPS5, hits give low values 0.984 | locus YOR070C, strain gyp1, hits give low values 1.02 | locus YOR080W, strain dia2, hits give low values 1.03 | locus YOR083W, strain WHI5, hits give low values 1 | locus YOR106W, strain vam3, hits give low values 1.04 | locus YOR136W, strain idh2, hits give low values 1 | locus YOR144C, strain elg1, hits give low values 0.999 | locus YOR184W, strain ser1, hits give low values 0.969 | locus YOR231W, strain MKK1, hits give low values 1.04 | locus YOR265W, strain rbl2, hits give low values 1.02 | locus YOR270C, strain vph1, hits give low values 0.965 | locus YOR290C, strain snf2, hits give low values 0.988 | locus YOR316C, strain cot1, hits give low values 0.994 | locus YPL051W, strain arl3, hits give low values 1.01 | locus YPL055C, strain LGE1, hits give low values 0.959 | locus YPL078C, strain atp4, hits give low values 1.03 | locus YPL106C, strain sse1, hits give low values 1 | locus YPL240C, strain hsp82, hits give low values 1.01 | locus YPL241C, strain CIN2, hits give low values 0.975 | locus YPL256C, strain CLN2, hits give low values 1 | locus YPR119W, strain clb2, hits give low values 0.998 | locus YPR141C, strain kar3, hits give low values 0.997 | locus YPR163C, strain tif3, hits give low values 1.01 | locus YPR167C, strain met16, hits give low values 1 | strain wtn01, hits give low values 1.03
